Data on 57 sequences can be found in article doi:10.1101/2024.03.05.583629.

For the assay, the target named is pT7_6His-AlfaTag-HOXD13 (human, UniProt P35453 263-343). As to the kind of experiment: PADIT-seq. The settings on record: dsDNA, one strand shown.
pT7_6His-AlfaTag-HOXD13, sequence (P35453 263-343): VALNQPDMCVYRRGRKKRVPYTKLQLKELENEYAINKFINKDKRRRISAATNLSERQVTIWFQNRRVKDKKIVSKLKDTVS

“CTCGAGGATATCAAGATCTGGCCTCGGCCAGGTAAAAGGAACCTCTAGCTAGCCGACTCACTATAGGGATAATCGCCCTGAGCAAAGACC”: the binding signal amounted to 0.0831 ± 0.0976 log2FC. “CTCGAGGATATCAAGATCTGGCCTCGGCCCCATAAAAGGAACCTCTAGCTAGCCGACTCACTATAGGGATAATCGCCCTGAGCAAAGACC” registered a binding signal of 2.77 ± 0.0828 log2FC. The result for “CTCGAGGATATCAAGATCTGGCCTCGGCGTTTTAATCGGAACCTCTAGCTAGCCGACTCACTATAGGGATAATCGCCCTGAGCAAAGACC” reads 0.636 ± 0.0931 log2FC; that for “CTCGAGGATATCAAGATCTGGCCTCGGCCTTTTATAGGGAACCTCTAGCTAGCCGACTCACTATAGGGATAATCGCCCTGAGCAAAGACC”, 3.21 ± 0.0791 log2FC; that for “CTCGAGGATATCAAGATCTGGCCTCGGCGATTTAAAAGGAACCTCTAGCTAGCCGACTCACTATAGGGATAATCGCCCTGAGCAAAGACC”, 2.1 ± 0.071 log2FC. The result for “CTCGAGGATATCAAGATCTGGCCTCGGCCGCCCATCAGGAACCTCTAGCTAGCCGACTCACTATAGGGATAATCGCCCTGAGCAAAGACC” reads -1.02 ± 0.114 log2FC. The result for “CTCGAGGATATCAAGATCTGGCCTCGGCCGTGTAAAAGGAACCTCTAGCTAGCCGACTCACTATAGGGATAATCGCCCTGAGCAAAGACC” reads 1.58 ± 0.0857 log2FC.

The sequence “CTCGAGGATATCAAGATCTGGCCTCGGCGATCCACGCGGAACCTCTAGCTAGCCGACTCACTATAGGGATAATCGCCCTGAGCAAAGACC” gave a binding signal of -1.01 ± 0.105 log2FC. Sequence “CTCGAGGATATCAAGATCTGGCCTCGGCAGACTAAAAGGAACCTCTAGCTAGCCGACTCACTATAGGGATAATCGCCCTGAGCAAAGACC” returned a binding signal of -0.679 ± 0.104 log2FC. The result for “CTCGAGGATATCAAGATCTGGCCTCGGCCTCATAAAAGGAACCTCTAGCTAGCCGACTCACTATAGGGATAATCGCCCTGAGCAAAGACC” reads 3.06 ± 0.0788 log2FC.

In turn, “CTCGAGGATATCAAGATCTGGCCTCGGCCTTTTATTGGGAACCTCTAGCTAGCCGACTCACTATAGGGATAATCGCCCTGAGCAAAGACC” registered a binding signal of 3.44 ± 0.0778 log2FC. The result for “CTCGAGGATATCAAGATCTGGCCTCGGCGAGATAAAAGGAACCTCTAGCTAGCCGACTCACTATAGGGATAATCGCCCTGAGCAAAGACC” reads 0.43 ± 0.0919 log2FC.

“CTCGAGGATATCAAGATCTGGCCTCGGCCTTTTACCCGGAACCTCTAGCTAGCCGACTCACTATAGGGATAATCGCCCTGAGCAAAGACC” came in with a binding signal of -0.00238 ± 0.0891 log2FC. On to “CTCGAGGATATCAAGATCTGGCCTCGGCATTTTATTTGGAACCTCTAGCTAGCCGACTCACTATAGGGATAATCGCCCTGAGCAAAGACC”, for which the binding signal worked out at 2.85 ± 0.07 log2FC.

As for “CTCGAGGATATCAAGATCTGGCCTCGGCTGCATAAAAGGAACCTCTAGCTAGCCGACTCACTATAGGGATAATCGCCCTGAGCAAAGACC”, the binding signal worked out at 1.39 ± 0.0891 log2FC. As to “CTCGAGGATATCAAGATCTGGCCTCGGCATTTTATGTGGAACCTCTAGCTAGCCGACTCACTATAGGGATAATCGCCCTGAGCAAAGACC”, the binding signal was 2.99 ± 0.0772 log2FC. “CTCGAGGATATCAAGATCTGGCCTCGGCCCGGTAAAAGGAACCTCTAGCTAGCCGACTCACTATAGGGATAATCGCCCTGAGCAAAGACC” came in with a binding signal of 0.409 ± 0.0951 log2FC. In turn, “CTCGAGGATATCAAGATCTGGCCTCGGCATTTTAGTGGGAACCTCTAGCTAGCCGACTCACTATAGGGATAATCGCCCTGAGCAAAGACC” gave a binding signal of 1.61 ± 0.0939 log2FC.

Sequence “CTCGAGGATATCAAGATCTGGCCTCGGCACGTTAAAAGGAACCTCTAGCTAGCCGACTCACTATAGGGATAATCGCCCTGAGCAAAGACC” returned a binding signal of 1.42 ± 0.0726 log2FC. As to “CTCGAGGATATCAAGATCTGGCCTCGGCCTTTTAATGGGAACCTCTAGCTAGCCGACTCACTATAGGGATAATCGCCCTGAGCAAAGACC”, the binding signal turned out to be 2.57 ± 0.0798 log2FC. The sequence “CTCGAGGATATCAAGATCTGGCCTCGGCCTATTAAAAGGAACCTCTAGCTAGCCGACTCACTATAGGGATAATCGCCCTGAGCAAAGACC” registered a binding signal of 3.05 ± 0.0763 log2FC. With “CTCGAGGATATCAAGATCTGGCCTCGGCGACTTAAAAGGAACCTCTAGCTAGCCGACTCACTATAGGGATAATCGCCCTGAGCAAAGACC”, the binding signal was 0.297 ± 0.0744 log2FC. The result for “CTCGAGGATATCAAGATCTGGCCTCGGCTTTTTATACGGAACCTCTAGCTAGCCGACTCACTATAGGGATAATCGCCCTGAGCAAAGACC” reads 2.44 ± 0.0818 log2FC; that for “CTCGAGGATATCAAGATCTGGCCTCGGCCTTTTAATCGGAACCTCTAGCTAGCCGACTCACTATAGGGATAATCGCCCTGAGCAAAGACC”, 1.35 ± 0.0812 log2FC; that for “CTCGAGGATATCAAGATCTGGCCTCGGCCTGATAAAAGGAACCTCTAGCTAGCCGACTCACTATAGGGATAATCGCCCTGAGCAAAGACC”, 1.73 ± 0.0914 log2FC. The result for “CTCGAGGATATCAAGATCTGGCCTCGGCGTTTTATAAGGAACCTCTAGCTAGCCGACTCACTATAGGGATAATCGCCCTGAGCAAAGACC” reads 3.26 ± 0.0829 log2FC; that for “CTCGAGGATATCAAGATCTGGCCTCGGCTGACTAAAAGGAACCTCTAGCTAGCCGACTCACTATAGGGATAATCGCCCTGAGCAAAGACC”, -0.535 ± 0.11 log2FC; that for “CTCGAGGATATCAAGATCTGGCCTCGGCGTTTTATGTGGAACCTCTAGCTAGCCGACTCACTATAGGGATAATCGCCCTGAGCAAAGACC”, 2.96 ± 0.0773 log2FC. As for “CTCGAGGATATCAAGATCTGGCCTCGGCTACTGGGCGGGAACCTCTAGCTAGCCGACTCACTATAGGGATAATCGCCCTGAGCAAAGACC”, the binding signal is -1.09 ± 0.112 log2FC. In the case of “CTCGAGGATATCAAGATCTGGCCTCGGCATTTTATGAGGAACCTCTAGCTAGCCGACTCACTATAGGGATAATCGCCCTGAGCAAAGACC”, the binding signal came out at 3.3 ± 0.0767 log2FC. Sequence “CTCGAGGATATCAAGATCTGGCCTCGGCTATATAAAAGGAACCTCTAGCTAGCCGACTCACTATAGGGATAATCGCCCTGAGCAAAGACC” displayed a binding signal of 2.63 ± 0.0902 log2FC.

The sequence “CTCGAGGATATCAAGATCTGGCCTCGGCTGCCTAAAAGGAACCTCTAGCTAGCCGACTCACTATAGGGATAATCGCCCTGAGCAAAGACC” had a binding signal of -0.51 ± 0.109 log2FC.

“CTCGAGGATATCAAGATCTGGCCTCGGCCTTTTAAGTGGAACCTCTAGCTAGCCGACTCACTATAGGGATAATCGCCCTGAGCAAAGACC” had a binding signal of 1.38 ± 0.0835 log2FC. The result for “CTCGAGGATATCAAGATCTGGCCTCGGCGGTATAAAAGGAACCTCTAGCTAGCCGACTCACTATAGGGATAATCGCCCTGAGCAAAGACC” reads 1.44 ± 0.072 log2FC; that for “CTCGAGGATATCAAGATCTGGCCTCGGCAGAGTAAAAGGAACCTCTAGCTAGCCGACTCACTATAGGGATAATCGCCCTGAGCAAAGACC”, 0.253 ± 0.1 log2FC; that for “CTCGAGGATATCAAGATCTGGCCTCGGCGGCCTAAAAGGAACCTCTAGCTAGCCGACTCACTATAGGGATAATCGCCCTGAGCAAAGACC”, -0.691 ± 0.105 log2FC. The result for “CTCGAGGATATCAAGATCTGGCCTCGGCCGCAGTCGCGGAACCTCTAGCTAGCCGACTCACTATAGGGATAATCGCCCTGAGCAAAGACC” reads -1.09 ± 0.145 log2FC; that for “CTCGAGGATATCAAGATCTGGCCTCGGCGTAGTAAAAGGAACCTCTAGCTAGCCGACTCACTATAGGGATAATCGCCCTGAGCAAAGACC”, 2.18 ± 0.0733 log2FC; that for “CTCGAGGATATCAAGATCTGGCCTCGGCTTTTTAGCGGGAACCTCTAGCTAGCCGACTCACTATAGGGATAATCGCCCTGAGCAAAGACC”, -0.0861 ± 0.121 log2FC. For “CTCGAGGATATCAAGATCTGGCCTCGGCATTTTATAAGGAACCTCTAGCTAGCCGACTCACTATAGGGATAATCGCCCTGAGCAAAGACC”, the binding signal stood at 3.26 ± 0.0841 log2FC. In turn, “CTCGAGGATATCAAGATCTGGCCTCGGCTCTGTAAAAGGAACCTCTAGCTAGCCGACTCACTATAGGGATAATCGCCCTGAGCAAAGACC” returned a binding signal of 1.83 ± 0.0871 log2FC.

With “CTCGAGGATATCAAGATCTGGCCTCGGCCTTTTAGGGGGAACCTCTAGCTAGCCGACTCACTATAGGGATAATCGCCCTGAGCAAAGACC”, the binding signal was 1.1 ± 0.083 log2FC.

In turn, “CTCGAGGATATCAAGATCTGGCCTCGGCGTTTTACAGGGAACCTCTAGCTAGCCGACTCACTATAGGGATAATCGCCCTGAGCAAAGACC” showed a binding signal of 2.89 ± 0.0835 log2FC. Sequence “CTCGAGGATATCAAGATCTGGCCTCGGCCTTTTAAGAGGAACCTCTAGCTAGCCGACTCACTATAGGGATAATCGCCCTGAGCAAAGACC” registered a binding signal of 2.52 ± 0.0827 log2FC. Turning to “CTCGAGGATATCAAGATCTGGCCTCGGCTGGATAAAAGGAACCTCTAGCTAGCCGACTCACTATAGGGATAATCGCCCTGAGCAAAGACC”, the binding signal is -0.165 ± 0.087 log2FC.

“CTCGAGGATATCAAGATCTGGCCTCGGCCTTTTAACAGGAACCTCTAGCTAGCCGACTCACTATAGGGATAATCGCCCTGAGCAAAGACC” registered a binding signal of 1.89 ± 0.0877 log2FC. As to “CTCGAGGATATCAAGATCTGGCCTCGGCCGCCCAATTGGAACCTCTAGCTAGCCGACTCACTATAGGGATAATCGCCCTGAGCAAAGACC”, the binding signal is -0.555 ± 0.114 log2FC. The sequence “CTCGAGGATATCAAGATCTGGCCTCGGCACATTAAAAGGAACCTCTAGCTAGCCGACTCACTATAGGGATAATCGCCCTGAGCAAAGACC” had a binding signal of 2.06 ± 0.09 log2FC.

“CTCGAGGATATCAAGATCTGGCCTCGGCTATCTAAAAGGAACCTCTAGCTAGCCGACTCACTATAGGGATAATCGCCCTGAGCAAAGACC” showed a binding signal of -0.377 ± 0.118 log2FC.

“CTCGAGGATATCAAGATCTGGCCTCGGCCGCCCAGAGGGAACCTCTAGCTAGCCGACTCACTATAGGGATAATCGCCCTGAGCAAAGACC” gave a binding signal of -1.03 ± 0.139 log2FC. The result for “CTCGAGGATATCAAGATCTGGCCTCGGCGTGCTAAAAGGAACCTCTAGCTAGCCGACTCACTATAGGGATAATCGCCCTGAGCAAAGACC” reads -0.142 ± 0.0902 log2FC.

In turn, “CTCGAGGATATCAAGATCTGGCCTCGGCAACATAAAAGGAACCTCTAGCTAGCCGACTCACTATAGGGATAATCGCCCTGAGCAAAGACC” returned a binding signal of 1.52 ± 0.0783 log2FC. Consider “CTCGAGGATATCAAGATCTGGCCTCGGCCAGTTAAAAGGAACCTCTAGCTAGCCGACTCACTATAGGGATAATCGCCCTGAGCAAAGACC”, for which the binding signal was 2 ± 0.0881 log2FC. The result for “CTCGAGGATATCAAGATCTGGCCTCGGCTTTTTATAAGGAACCTCTAGCTAGCCGACTCACTATAGGGATAATCGCCCTGAGCAAAGACC” reads 3.23 ± 0.0851 log2FC. The result for “CTCGAGGATATCAAGATCTGGCCTCGGCTTTTTATATGGAACCTCTAGCTAGCCGACTCACTATAGGGATAATCGCCCTGAGCAAAGACC” reads 3.25 ± 0.0873 log2FC.

In the case of “CTCGAGGATATCAAGATCTGGCCTCGGCCGCCCAAGCGGAACCTCTAGCTAGCCGACTCACTATAGGGATAATCGCCCTGAGCAAAGACC”, the binding signal is -0.698 ± 0.123 log2FC. Sequence “CTCGAGGATATCAAGATCTGGCCTCGGCGTTTTAAACGGAACCTCTAGCTAGCCGACTCACTATAGGGATAATCGCCCTGAGCAAAGACC” returned a binding signal of 0.884 ± 0.0954 log2FC.
